Assay [1] is described as follows: A CellTox Green Cytotoxicity Assay to monitor cytotoxicity in HEK293 cells - 40 hour (AID 1224871). Also: nearly all actives have a fitted effect of over 45% in size. Also: potency is read from the fitted curve at half-maximal effect. The gist of the method: (§1)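 HEK293 cells, 600/well, were preincubated 5 hours and then exposed to compounds at 37 C for up to 40 hours. A cell-impermeant cyanine dye staining dead-cell DNA was read by fluorescence at 0, 8, 16, 24, 32 and 40 h time points.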
Assay [2] in a line: qHTS RealTime-Glo MT Cell Viability Assay in HEK293 cells - 16 hour (AID 1224872). Also: top concentration of the series differs between compounds; nearly all actives have a fitted effect of over 50% in size. The gist of the method: (§2)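 Reads taken at 0, 8, 16, 24, 32 and 40 h from the same wells. HEK293 cells (600/well) carried RealTime-Glo reagents from seeding, with compound added after a 5 h settle at 37 C.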
A general note: In qHTS, concentration-response curves come from the screen itself.

The nature of assay [3]: qHTS RealTime-Glo MT Cell Viability Assay in HepG2 cells - 8 hour (AID 1224873). Also: nearly all actives have a fitted effect of over 55% in size. Put shortly: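 HepG2 cells (600/well) mixed with RealTime-Glo MT reagent, settled 5 h at 37 C/5% CO2 before compound addition. Nonlytic NanoLuc luminescence from viable-cell prosubstrate reduction read repeatedly during 40 h treatment at 37 C.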
Assay [4] is described as follows: qHTS RealTime-Glo MT Cell Viability Assay in HEK293 cells - 40 hour (AID 1224874). Also: nearly all actives have a fitted effect of over 50% in size. Also: potency is read from the fitted curve at half-maximal effect. Particulars: RealTime-Glo luminescence; max response: active compounds read low. The gist of the method: (§3)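 600 cells/well were plated with the nonlytic NanoLuc/prosubstrate reagent, pre-incubated 5 h, then given 23 nL of compound in DMSO. Incubation at 37 C for 40 h, with luminescence from viable-cell-reduced substrate read repeatedly from 0 h.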

The nature of assay [5]: A CellTox Green Cytotoxicity Assay to monitor cytotoxicity in HEK293 cells - 24 hour (AID 1224875). Also: series mostly up to about 77 µM; nearly all actives have a fitted effect of over 45% in size. The gist of the method:
as §1

A short description of assay [6]: A CellTox Green Cytotoxicity Assay to monitor cytotoxicity in HepG2 cells - 16 hour (AID 1224876). Also: nearly all actives have a fitted effect of over 45% in size. Put shortly: (§4)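 HepG2 cells, 600/well, preincubated 5 h with CellTox Green dye, then exposed to Tox21 compounds in DMSO at 37 C for up to 40 h. Dead-cell DNA fluorescence read at the indicated time point.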
A short description of assay [7]: qHTS RealTime-Glo MT Cell Viability Assay in HepG2 cells - 32 hour (AID 1224877). Also: nearly all actives have a fitted effect of over 55% in size. The gist of the method: (§5)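 HepG2 suspension premixed with RealTime-Glo reagents is plated at 600 cells per well and left 5 h at 37 C/5% CO2. Compounds in DMSO then go in, and bioluminescence reflecting viable cell number is recorded over 40 h.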
Assay [8] is described as follows: A CellTox Green Cytotoxicity Assay to monitor cytotoxicity in HepG2 cells - 24 hour (AID 1224878). Also: nearly all actives have a fitted effect of over 45% in size. The gist of the method:
as §4

A short description of assay [9]: qHTS RealTime-Glo MT Cell Viability Assay in HEK293 cells - 0 hour (AID 1224880). The gist of the method: as §3
The nature of assay [10]: A CellTox Green Cytotoxicity Assay to monitor cytotoxicity in HEK293 cells - 32 hour (AID 1224881). Also: nearly all actives have a fitted effect of over 40% in size. Also: potency is read from the fitted curve at half-maximal effect. The gist of the method:
as §1

A short description of assay [11]: A CellTox Green Cytotoxicity Assay to monitor cytotoxicity in HepG2 cells - 0 hour (AID 1224882). Also: nearly all actives have a fitted effect of over 35% in size. The gist of the method: as §4
Assay [12] can be described thus: A CellTox Green Cytotoxicity Assay to monitor cytotoxicity in HepG2 cells - 32 hour (AID 1224883). Also: nearly all actives have a fitted effect of over 50% in size. Also: potency is read from the fitted curve at half-maximal effect. The gist of the method:
as §4

Assay [13] can be described thus: A CellTox Green Cytotoxicity Assay to monitor cytotoxicity in HEK293 cells - 8 hour (AID 1224884). Also: nearly all actives have a fitted effect of over 35% in size. The gist of the method: as §1
Assay [14] is described as follows: qHTS RealTime-Glo MT Cell Viability Assay in HepG2 cells - 16 hour (AID 1224885). Also: nearly all actives have a fitted effect of over 50% in size. Put shortly: as §5
A short description of assay [15]: qHTS RealTime-Glo MT Cell Viability Assay in HEK293 cells - 8 hour (AID 1224887). Put shortly: as §3
Assay [16] in a line: A CellTox Green Cytotoxicity Assay to monitor cytotoxicity in HEK293 cells - 16 hour (AID 1224888). Also: nearly all actives have a fitted effect of over 35% in size. Put shortly: as §1
Assay [17] in a line: qHTS RealTime-Glo MT Cell Viability Assay in HepG2 cells - 0 hour (AID 1224889). Also: nearly all actives have a fitted effect of over 50% in size. Put shortly: as §5
Assay [18] can be described thus: A CellTox Green Cytotoxicity Assay to monitor cytotoxicity in HepG2 cells - 8 hour (AID 1224890). Also: nearly all actives have a fitted effect of over 45% in size. The gist of the method:
as §4

Assay [19] in a line: A CellTox Green Cytotoxicity Assay to monitor cytotoxicity in HepG2 cells - 40 hour (AID 1224879). Also: nearly all actives have a fitted effect of over 40% in size. Put shortly: as §4
Assay [20] in a line: qHTS RealTime-Glo MT Cell Viability Assay in HEK293 cells - 24 hour (AID 1224886). Put shortly: as §2

“And” between values parts separate entries of the source, which are not always exact repeats. Equal values may be shown once. A number with no mark means an inactive call. Results filed as inconclusive are left out. More than one record can exist for a structure, and the calls need not agree. The source made the active and inactive calls. Calls follow the shape of the dose curve; as a rule, active = well fitted curve in the direction sought with a large enough effect in the repeat runs; inconclusive = weak or mixed curves; inactive = no such curve, though single readings can be large; an effect the other way counts as inactive or inconclusive.
% is scaled to controls: 0 for no effect and ±100 for the full control effect.

Regarding `CCCCCC=O`, the Potency result in [1], in assay [2], in [3], in assay [5], in assay [6] and in assay [7] was “inactive” in each case. In addition, the Potency result in assay [8], in assay [9], in [10], in assay [11], in assay [12] and in assay [13] was “inactive” each time. For the same molecule, the Potency result in [14], in [15], in [16], in assay [17] and in assay [18] was “inactive” each time. Moreover, the max response in assay [4] was -0.468% and 7.09%.
`Cc1cccc(Nc2ccccc2C(=O)O)c1C`: the Potency entry in assay [1], in assay [2], in assay [3], in [5], in assay [6] and in [7] was “inactive” in each case. Moreover, the Potency entry in assay [8], in assay [19], in assay [10], in assay [11], in assay [12] and in [14] was “inactive” throughout. The Potency entry in assay [20], in assay [15], in assay [16], in [17] and in assay [18] was “inactive” throughout. Also, the max response in assay [4] was -11.8% and 1.92%.
As to `Cc1ccc(S(=O)(=O)NCl)cc1`, the Potency result in assay [1], in assay [2], in assay [3], in assay [5], in [6] and in assay [7] was “inactive” each time. Further, the Potency result in assay [8], in assay [19], in assay [9], in assay [10], in assay [11] and in assay [12] was “inactive” throughout. The Potency entry in assay [14], in assay [20], in assay [15], in assay [16], in [17] and in assay [18] was “inactive” in each case. In addition, in assay [4], the max response was 4.42% and 3.53%.
For the molecule `CC1(C)C(C=C(Cl)Cl)C1C(=O)OCc1cccc(Oc2ccccc2)c1` (stereo not given), the Potency entry in [1], in assay [2], in assay [3], in [5], in assay [6] and in [7] was “inactive” throughout. In addition, the Potency result in [8], in assay [19], in [10], in assay [11], in assay [12] and in assay [14] was “inactive” in each case. For the same molecule, the Potency result in [15], in assay [16], in assay [17] and in [18] was “inactive” each time. Moreover, the max response in assay [4] was -20.8% and -17.3%.
Take `C=CCNCC=C`: the Potency entry in [1], in assay [2], in assay [3], in assay [5], in assay [6] and in assay [7] was “inactive” throughout. For the same molecule, the Potency entry in assay [8], in [10], in assay [11], in assay [12], in [13] and in assay [14] was “inactive” each time. Also, the Potency entry in assay [20], in [15], in assay [16], in assay [17] and in assay [18] was “inactive” each time. Also, the max response in [4] is 4.5% and 4.18%.
`CCCCCCCCCCCCCO`: the Potency result in [1], in assay [2], in assay [3], in [5], in [6] and in [7] was “inactive” throughout. In addition, the Potency entry in assay [8], in [9], in [10], in assay [11], in assay [12] and in assay [13] was “inactive” in each case. Moreover, the Potency entry in [14], in assay [15], in [16], in [17] and in [18] was “inactive” throughout. For the same molecule, the max response in assay [4] was 3.82% and -0.0255%.
`O=[Se](O)O`: the Potency in [1] is 30.9 µM (active); in assay [4], 17.4 µM (active); in assay [10], 39 µM (active); in [12], 24.6 µM (active). Moreover, the cytotoxicity increase was -7.57% [at 15.8 µM] in assay [1], -8.61% [at 15.8 µM] in assay [10] and 9.15% [at 15.8 µM] in assay [12]. Also, the Potency result in [2], in assay [3], in [5], in [6], in assay [9] and in assay [11] was “inactive” throughout. The Potency result in [13], in assay [14], in [15], in assay [16], in [17] and in assay [18] was “inactive” each time. In addition, the activity change, negative = cytotoxic in assay [7] is -0.276% [at 15.8 µM]. For the same molecule, the cytotoxicity in [8] is 4.65% [at 15.8 µM]. In addition, the activity change, negative = cytotoxicity in [20] is -26.2% [at 15.8 µM].
On to `Nc1ccc2c(O)cc(S(=O)(=O)O)cc2c1`, for which the Potency entry in assay [1], in [2], in [3], in assay [5], in assay [6] and in [7] was “inactive” in each case. Moreover, the Potency result in [8], in assay [9], in [10], in assay [11], in assay [12] and in assay [13] was “inactive” each time. Besides, the Potency entry in assay [14], in [15], in [16], in [17] and in assay [18] was “inactive” throughout. The Potency in assay [4] is 6.17 µM (active).
As for `c1ccc2cc3ccccc3cc2c1`, the Potency entry in [1], in assay [2], in assay [3], in [5], in assay [6] and in [7] was “inactive” throughout. Also, the Potency entry in [8], in assay [19], in assay [9], in [10], in assay [11] and in assay [12] was “inactive” each time. Besides, the Potency entry in assay [13], in assay [14], in assay [20], in [15], in assay [16] and in assay [17] was “inactive” each time. Besides, the Potency result in [18] was “inactive”. In addition, in assay [4], the max response was 1.77% and 23.2%.
For `CCCN1C=CN(C)C1`, the Potency entry in [1], in assay [2], in assay [3], in assay [5], in assay [6] and in assay [7] was “inactive” each time. For the same molecule, the Potency result in assay [8], in assay [19], in assay [10], in assay [11], in assay [12] and in assay [13] was “inactive” throughout. For the same molecule, the Potency entry in assay [14], in [20], in assay [15], in assay [16], in [17] and in assay [18] was “inactive” in each case. For the same molecule, the max response in assay [4] was -1.14% and -1.07%.
With `COC(=O)c1ccc(C)cc1`, the Potency result in assay [1], in assay [2], in assay [3], in assay [5], in assay [6] and in assay [7] was “inactive” throughout. The Potency result in assay [8], in assay [19], in [9], in assay [10], in assay [11] and in [12] was “inactive” throughout. The Potency entry in assay [13], in assay [14], in [20], in assay [15], in assay [16] and in [17] was “inactive” in each case. Further, in assay [18], the Potency entry was “inactive”. In [4], the max response was 1.02% and 6.36%.
Take `Cc1ccc(N)c([N+](=O)[O-])c1`: the Potency result in assay [1], in assay [2], in assay [3], in [5], in assay [6] and in [7] was “inactive” throughout. For the same molecule, the Potency entry in [8], in assay [19], in [10], in assay [11], in assay [12] and in assay [13] was “inactive” throughout. The Potency entry in [14], in [15], in assay [16], in assay [17] and in assay [18] was “inactive” throughout. Besides, the max response in [4] was 2.67% and 2.77%.

The record behind these values is PubChem BioAssay (Tox21).
